From PubChem BioAssay (NCATS)

Molecular target: Phenylethanolamine N-methyltransferase (Homo sapiens) (UniProt P11086)
Test: Confirmatory Screen for Target Class Profiling of Small Molecule Inhibitors of Methyltransferases (AID 1745852)
Settings: MTase-Glo luminescence, SAH detection, recombinant enzyme; measured here: PNMT max response; stronger effect = lower value

Sequence of Phenylethanolamine N-methyltransferase (Homo sapiens) (P11086 whole entry, looked up): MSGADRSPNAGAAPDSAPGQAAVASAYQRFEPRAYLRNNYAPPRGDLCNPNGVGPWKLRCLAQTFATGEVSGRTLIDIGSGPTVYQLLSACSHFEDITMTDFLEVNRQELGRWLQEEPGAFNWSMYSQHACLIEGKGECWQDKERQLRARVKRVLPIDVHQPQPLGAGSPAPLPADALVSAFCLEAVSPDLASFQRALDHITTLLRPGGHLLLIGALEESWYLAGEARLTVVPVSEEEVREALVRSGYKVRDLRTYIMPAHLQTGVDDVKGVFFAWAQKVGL

| Structure (SMILES) | activity |
| --- | --- |
| CCCCCCCOc1cc2c(cc1/C(C)=C/c1ccc(C(=O)O)cc1)C(C)(C)CCS2(=O)=O | -11.4% |
| COc1cc2c(cc1-c1c(C)noc1C)ncc1[nH]c(=O)n(C(C)c3ccccn3)c12 (configuration not stated) | 0.401% |
| CCC(CC)C(c1ccc(Nc2nc3ccccc3s2)cc1)n1cncn1 (configuration not stated) | -5.31% |
| COc1cc2c(NC3CCN(C(C)C)CC3)nc(N3CCC(F)(F)CC3)nc2cc1OCCCN1CCCC1 | -0.61% |
| Fc1ccc(N2CCCCC2)c(NC(=S)c2ccncc2)c1 | -11.8% |
| c1cc(NC2CCNCC2)nc(-c2cnc3ccccn23)c1 | -8.43% |
| Cc1cn(CCN2CCN(c3ccccc3-c3cc(C#N)cc(C(=O)NCCCN4CCCC4)c3)CC2)c2ccccc12 | 2.94% |
| Cc1cc2c(N3CCCC3)nc(N3CCCC3)nc2n1C | -17.6% |
| Cc1cc(N2CCOCC2)ccc1Nc1nc(NC2CCCCC2)c2[nH]cnc2n1 | -9.51% |
| COc1ccc(N(C(=O)Nc2c(C)cccc2C)c2cc(Nc3ccc(N4CCN(C)CC4)cc3)ncn2)c(OC)c1 | -7.92% |
| N#C/C(=C1\Nc2ccccc2S1)c1ccnc(NCCc2cccnc2)n1 | -21.8% |
| Cc1ccc(CNc2ncnc3ccc(-c4ccc(CO)o4)cc23)o1 | -9.87% |
| CCCCCc1ccc(/C=C/C(=O)Nc2cc(Cl)ccc2C(=O)O)cc1 | -21.5% |
| C=CC(=O)Nc1ccc(CN2C(=O)N(c3cc(OC)cc(OC)c3)Cc3cnc(Nc4ccc(N5CCN(C)CC5)cc4)nc32)cc1 | -2.5% |
| Cc1ccc(C)c(-c2cc(C(F)(F)F)nn2-c2ccc(S(N)(=O)=O)cc2)c1 | -4.27% |
| COc1ccc2nc3n[nH]c(C)c3c(NCCOCCO)c2c1 | -54.6% |
| COc1cc2c(cc1OC)CN(C(=O)/C=C/c1c(-c3ccccc3)n(C)c3ncccc13)CC2 | -5.99% |
